According to the supplement of paper PMC8975748:
Where a name gives a salt, the structure may show the parent alone. ± gives the standard deviation of the averaged measurements.

Assays:
[1] = system: Saccharomyces cerevisiae BY4741 SeMeCo community; assay: mean cell size (pixel area) (pixels); higher = larger cells; settings: 10 µM; 24 h; SM minimal medium
How it was run: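 Harmony analysis of automated confocal images of paraformaldehyde-fixed yeast gave the mean cell pixel area per well. The yeast was a Saccharomyces cerevisiae BY4741 community carrying four plasmids, each with a fluorescent marker and each complementing one auxotrophy, incubated for 24 h in SM medium containing drug at a final 10 µM in 384-well plates. Results are averaged over 3 replicates. Same SeMeCo high-content imaging drug screen: Selleck FDA-approved drugs at 10 µM, 24 h in SM medium, 384-well plates, 3 replicates.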

[2] = system: Saccharomyces cerevisiae BY4741 SeMeCo community; assay: z-score of prototroph abundance vs DMSO median; higher = larger share of this subpopulation than in DMSO controls; settings: 10 µM; 24 h; SM minimal medium; subpopulation (auxotrophy): Prototroph
How it was run: (§1)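 Subpopulation abundance was reported as a z-score against the median of vehicle wells. The Saccharomyces cerevisiae BY4741 community, carrying four plasmids that each restored one auxotrophy and encoded a distinct fluorescent protein, was grown 24 h in minimal SM medium in 384-well plates holding library drugs at 10 µM final. Cells were paraformaldehyde-fixed and imaged by automated confocal microscopy, with single-auxotroph fluorescent strains used for thresholds and autofluorescence correction.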

[3] = system: Saccharomyces cerevisiae BY4741 SeMeCo community; assay: z-score of subpopulation abundance vs DMSO median, subpopulation auxotrophic for M; higher = larger share of this subpopulation than in DMSO controls; settings: 10 µM; 24 h; SM minimal medium; subpopulation (auxotrophy): M
How it was run: as §1

[4] = system: Saccharomyces cerevisiae BY4741 SeMeCo community; assay: z-score of subpopulation abundance vs DMSO median, subpopulation auxotrophic for L; higher = larger share of this subpopulation than in DMSO controls; settings: 10 µM; 24 h; SM minimal medium; subpopulation (auxotrophy): L
How it was run: as §1

[5] = system: Saccharomyces cerevisiae BY4741 SeMeCo community; assay: z-score of subpopulation abundance vs DMSO median, subpopulation auxotrophic for U; higher = larger share of this subpopulation than in DMSO controls; settings: 10 µM; 24 h; SM minimal medium; subpopulation (auxotrophy): U
How it was run: as §1

[6] = system: Saccharomyces cerevisiae BY4741 SeMeCo community; assay: z-score of subpopulation abundance vs DMSO median, subpopulation auxotrophic for H; higher = larger share of this subpopulation than in DMSO controls; settings: 10 µM; 24 h; SM minimal medium; subpopulation (auxotrophy): H
How it was run: as §1

[7] = system: Saccharomyces cerevisiae BY4741 SeMeCo community; assay: z-score of subpopulation abundance vs DMSO median, subpopulation auxotrophic for LU; higher = larger share of this subpopulation than in DMSO controls; settings: 10 µM; 24 h; SM minimal medium; subpopulation (auxotrophy): LU
How it was run: as §1

[8] = system: Saccharomyces cerevisiae BY4741 SeMeCo community; assay: z-score of subpopulation abundance vs DMSO median, subpopulation auxotrophic for LM; higher = larger share of this subpopulation than in DMSO controls; settings: 10 µM; 24 h; SM minimal medium; subpopulation (auxotrophy): LM
How it was run: as §1

[9] = system: Saccharomyces cerevisiae BY4741 SeMeCo community; assay: z-score of subpopulation abundance vs DMSO median, subpopulation auxotrophic for HM; higher = larger share of this subpopulation than in DMSO controls; settings: 10 µM; 24 h; SM minimal medium; subpopulation (auxotrophy): HM
How it was run: as §1

[10] = system: Saccharomyces cerevisiae BY4741 SeMeCo community; assay: z-score of subpopulation abundance vs DMSO median, subpopulation auxotrophic for HU; higher = larger share of this subpopulation than in DMSO controls; settings: 10 µM; 24 h; SM minimal medium; subpopulation (auxotrophy): HU
How it was run: as §1

[11] = system: Saccharomyces cerevisiae BY4741 SeMeCo community; assay: z-score of subpopulation abundance vs DMSO median, subpopulation auxotrophic for UM; higher = larger share of this subpopulation than in DMSO controls; settings: 10 µM; 24 h; SM minimal medium; subpopulation (auxotrophy): UM
How it was run: as §1

[12] = system: Saccharomyces cerevisiae BY4741 SeMeCo community; assay: z-score of subpopulation abundance vs DMSO median, subpopulation auxotrophic for HL; higher = larger share of this subpopulation than in DMSO controls; settings: 10 µM; 24 h; SM minimal medium; subpopulation (auxotrophy): HL
How it was run: as §1

[13] = system: Saccharomyces cerevisiae BY4741 SeMeCo community; assay: z-score of subpopulation abundance vs DMSO median, subpopulation auxotrophic for HLU; higher = larger share of this subpopulation than in DMSO controls; settings: 10 µM; 24 h; SM minimal medium; subpopulation (auxotrophy): HLU
How it was run: as §1

[14] = system: Saccharomyces cerevisiae BY4741 SeMeCo community; assay: z-score of subpopulation abundance vs DMSO median, subpopulation auxotrophic for HUM; higher = larger share of this subpopulation than in DMSO controls; settings: 10 µM; 24 h; SM minimal medium; subpopulation (auxotrophy): HUM
How it was run: as §1

[15] = system: Saccharomyces cerevisiae BY4741 SeMeCo community; assay: z-score of subpopulation abundance vs DMSO median, subpopulation auxotrophic for LUM; higher = larger share of this subpopulation than in DMSO controls; settings: 10 µM; 24 h; SM minimal medium; subpopulation (auxotrophy): LUM
How it was run: as §1

[16] = system: Saccharomyces cerevisiae BY4741 SeMeCo community; assay: z-score of subpopulation abundance vs DMSO median, subpopulation auxotrophic for HLUM; higher = larger share of this subpopulation than in DMSO controls; settings: 10 µM; 24 h; SM minimal medium; subpopulation (auxotrophy): HLUM
How it was run: as §1

| Compound | mean cell size [1] | z-score of prototroph abundance [2] | z-score of subpopulation abundance [3] | z-score of subpopulation abundance [4] | z-score of subpopulation abundance [5] | z-score of subpopulation abundance [6] | z-score of subpopulation abundance [7] | z-score of subpopulation abundance [8] | z-score of subpopulation abundance [9] | z-score of subpopulation abundance [10] | z-score of subpopulation abundance [11] | z-score of subpopulation abundance [12] | z-score of subpopulation abundance [13] | z-score of subpopulation abundance [14] | z-score of subpopulation abundance [15] | z-score of subpopulation abundance [16] |
| --- | --- | --- | --- | --- | --- | --- | --- | --- | --- | --- | --- | --- | --- | --- | --- | --- |
| C[C@]12CC[C@@H]3c4ccc(O)cc4CC[C@H]3[C@@H]1CC[C@@H]2OC(=O)CCC1CCCC1 [Estradiol Cypionate] | 12.4 ± 0.13 | -0.3 | -0.43 | -0.23 | 0.71 | -0.04 | 0.17 | -0.12 | -0.34 | 0.6 | 0.45 | -0.29 | 0 | 1.22 | 0.29 |  |
| CCCCOc1ccc(CC(=O)NO)cc1 [Bufexamac] | 12.53 ± 0.12 | 1.23 | -0.94 | -1.49 |  |  | -0.51 | -1.36 | -0.9 | 0.4 | -0.32 |  | -0.71 | -1.13 |  | -1.25 |
| COc1ccc(CC2c3cc(OC)c(OC)cc3CC[N+]2(C)CCC(=O)OCCCCCOC(=O)CC[N+]2(C)CCc3cc(OC)c(OC)cc3C2Cc2ccc(OC)c(OC)c2)cc1OC (stereo unspecified) [Atracurium Besylate] | 12.4 ± 0.24 | -0.17 | -0.87 | 1.52 | -0.48 |  | 0.39 | 0.79 | 0.41 | 0.23 | -0.21 | 1.4 | 0.55 | 0.71 | 0.45 |  |
| NC[C@H]1O[C@H](O[C@H]2[C@H](O[C@@H]3O[C@H](CO)[C@@H](O)[C@H]3O)[C@@H](O)[C@H](N)C[C@@H]2N)[C@H](N)[C@@H](O)[C@@H]1O [Ribostamycin Sulfate] | 12.13 ± 0.035 |  | -0.49 | -0.39 | 0.39 | -0.21 | 0.09 | -0.67 | 0.04 | -0.5 |  | -0.49 | -0.07 | 0.24 | -0.84 | 0.36 |
| CC(C)c1nc(N(C)S(C)(=O)=O)nc(-c2ccc(F)cc2)c1/C=C/[C@@H](O)C[C@@H](O)CC(=O)O [Rosuvastatin] | 11.22 ± 0.092 | -2.69 | -1.77 | 2.53 |  | 4.84 | 1.31 | 0 |  | 1.77 | 1 | 5.32 | 1.68 | 2.38 | 1.84 | 2.76 |
| CC1(C)S[C@@H]2[C@H](NC(=O)[C@H](N)c3ccc(O)cc3)C(=O)N2[C@H]1C(=O)O [Amoxicillin Sodium] | 12.5 ± 0.31 | 0.37 | 0.97 | -0.33 | -0.06 | -0.8 | -0.7 | -1.17 | -0.22 | -0.71 | -0.03 | -1.14 | -0.65 | -0.13 | -0.05 |  |
| N=C(N)NS(=O)(=O)c1ccc(N)cc1 [Sulfaguanidine] | 12.3 ± 0.36 | 1.31 | 0 | -0.1 | -0.5 | -0.42 | -0.67 | -0.87 |  | -0.96 | -0.62 | -0.4 | -0.69 | -1.13 | -0.49 | -1.13 |
| CNCCCC1c2ccccc2C=Cc2ccccc21 [Protriptyline hydrochloride] | 12.4 ± 0.15 |  | -0.4 | -0.45 | 0.84 |  | 0.57 | -0.93 | -0.42 | 0.37 | 0.52 | 0.25 | 0.54 | 0.54 | 0.28 | -0.01 |
| CC1(C)S[C@@H]2[C@H](NC(=O)[C@H](N)c3ccc(O)cc3)C(=O)N2[C@H]1C(=O)O [Amoxicillin trihydrate] | 12.19 ± 0.082 | -0.1 | 0.05 | 0.15 | 0.03 | -0.05 | 0.61 | 0.15 | -0.15 | 0.31 | 0.19 | -0.69 | 0.3 | -0.08 | 0.38 |  |
| CNS(=O)(=O)CCc1ccc2[nH]cc(C3CCN(C)CC3)c2c1 [Naratriptan HCl] | 12.4 ± 0.17 |  | 0.48 | -0.79 | 0.55 | -0.46 | 0.2 | 0.06 | -0.44 | 0.27 | 0.23 | -0.28 | -0.03 | -0.27 | -0.24 | -0.77 |
| Cc1cccc(C)c1NC(=O)C1CCCCN1C (stereo unspecified) [Mepivacaine HCl] | 12.5 ± 0.31 | -0.33 | -0.34 | -0.36 | 1.52 | -0.77 | 0.44 | -0.76 | -0.57 | 0.57 | 2.17 | -0.96 | 0.11 | 0.36 | 0.38 | 0.2 |
| COc1ccc(CNc2nc(N3CCC[C@H]3CO)ncc2C(=O)NCc2ncccn2)cc1Cl [Avanafil] | 12.5 ± 0.16 | -0.15 | 0.21 | -0.77 |  | -0.56 | -0.03 | -0.5 | 0.22 |  |  | -0.55 | 0.58 | 0.44 | -0.38 | -0.54 |
| CS(=O)(=O)Nc1ccc([N+](=O)[O-])cc1Oc1ccccc1 [Nimesulide] | 12.5 ± 0.22 | 0.12 | -0.1 | 0.65 | -0.45 | -0.25 | 0.49 | 0.74 |  | -0.2 | -0.24 | 0.8 | 0.61 | 0.28 |  | 0.87 |
| Nc1nc(N)nc(-c2cc(Cl)ccc2Cl)n1 [Irsogladine] | 12.2 ± 0.19 |  | -0.36 | -0.15 | -1.06 | -0.31 | -1.09 | 0.16 | -0.68 | -0.69 | -1.92 |  | 0.75 | -1.16 |  | -0.22 |
| Cc1onc(-c2ccccc2)c1-c1ccc(S(N)(=O)=O)cc1 [Valdecoxib] | 12.3 ± 0.17 |  | -0.21 | 0.01 | -0.55 | -0.55 | -0.06 | 0.09 |  | -0.23 |  | -0.64 | -0.52 | -0.83 | -0.21 |  |
